{
  "source": "PubChem BioAssay",
  "note": "The source made the active and inactive calls.",
  "data": [
    {"test": "probe aXIP binding to arrayed compounds – biochemical, NeuroSMM set, 635/667 nm fluorescence, primary screen (AID 1119);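 also: probe is the protein aXip251-270 applied at 1 µg/mL to compound-printed slides; binding of probe to printed compounds measured as 667 nm fluorescence plus signal to noise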", "details": "small-molecule microarray, higher = more signal, called active from +8 up or from −8 down", "values": [
      {"compound": "CC1CC/C=C\\[C@H]2OC34C=CCN(C(C)(C)C)C(=O)[C@H]3N(CCCCCCO)C(=O)[C@@H]4C2C(=O)O1", "note": "(stereo not given in full)", "composite Z-score": "-0.358 (inactive)"},
      {"compound": "C[C@@]1([C@@H](NC(=O)c2ccccc2)c2ccc(-c3ccccc3)cc2)C[C@H]1C1CCCCC1", "composite Z-score": "0.309 (inactive)"},
      {"compound": "COCCCNC(=O)[C@@]1(Cc2ccccc2N=[N+]=[N-])N=C(c2ccc(OCCCO)cc2)O[C@H]1c1ccccc1N=[N+]=[N-]", "composite Z-score": "0.328 (inactive)"},
      {"compound": "CCN(CC)c1ccc(N2CC=CC34O[C@@H]5/C=C\\CCCOC(=O)C5[C@H]3C(=O)N(CCO)[C@@H]4C2=O)cc1", "note": "(stereo not given in full)", "composite Z-score": "0.858 (inactive)"},
      {"compound": "CC(C)(C)OC(=O)CC[C@]12N=C(c3ccc(OCCCO)cc3)O[C@H]1c1ccccc1N(CCS(=O)(=O)c1ccccc1)C2=O", "composite Z-score": "1.02 (inactive)"},
      {"compound": "CN1C(=O)C2C=CC(C(O)c3cccs3)N(Nc3ccccc3)C2C1=O", "note": "(stereo not given)", "composite Z-score": "-0.227 (inactive)"},
      {"compound": "O=C1O[C@H](c2ccccc2)[C@H](c2ccccc2)N2[C@H]1[C@@H](C(=O)O)[C@]1(C(=O)Nc3ccc(C#CC4=CCCCC4)cc31)[C@H]2c1ccccc1OCCO", "composite Z-score": "0.685 (inactive)"},
      {"compound": "COc1cc(OC)c(C(O)C2C=CC3C(=O)NC(=O)C3N2Nc2ccc(Cl)cc2Cl)cc1Br", "note": "(stereo not given)", "composite Z-score": "2.76 (inactive)"},
      {"compound": "C=CC[C@]1(C(=O)NCCCOC)N=C(c2ccc(OCCCO)cc2)O[C@H]1c1ccccc1N=[N+]=[N-]", "composite Z-score": "0.484 (inactive)"},
      {"compound": "Cc1ccc(S[C@]2(C(=O)NCCN3CCOCC3)CC(=O)N(Cc3ccccc3Cl)[C@@H]2c2ccc(CO)cc2)cc1", "composite Z-score": "-0.0407 (inactive)"},
      {"compound": "Cc1ccc(S[C@]2(C(=O)NCC(C)C)CC(=O)N(Cc3cc(C(F)(F)F)cc(C(F)(F)F)c3)[C@@H]2c2ccc(CO)cc2I)cc1", "composite Z-score": "0.786 (inactive)"},
      {"compound": "CC(C)[C@@H](CO)NC(=O)[C@H]1[C@@H](c2ccccc2)N(c2ccccc2)O[C@@H]1C", "composite Z-score": "0.365 (inactive)"},
      {"compound": "C=CCOC(=O)[C@@H]1[C@H]2C(=O)O[C@H](c3ccccc3)[C@H](c3ccccc3)N2[C@H](c2ccc(OCCOC(=O)[C@@H]3C[C@@H]4C(=O)N[C@@H](CCCCN(C)C)C(=O)N4[C@@H]3c3ccc(O)cc3)cc2)[C@@]12C(=O)Nc1ccc(I)cc12", "composite Z-score": "0.412 (inactive)"},
      {"compound": "COCCOC(=O)N1C(=O)[C@@]2(c3cc(C#CC4=CCCCC4)ccc31)[C@H](C(=O)Nc1nc3ccccc3s1)[C@H]1C(=O)O[C@H](c3ccccc3)[C@H](c3ccccc3)N1[C@@H]2c1ccccc1OCCO", "composite Z-score": "-0.478 (inactive)"},
      {"compound": "CC(C)N1C(=O)[C@@]2(Cc3ccccc31)c1ccccc1C(=O)N(C1CCCCC1)[C@H]2c1ccc(CO)cc1", "composite Z-score": "-0.0662 (inactive)"},
      {"compound": "O=C1O[C@H](c2ccccc2)[C@H](c2ccccc2)N2[C@H]1[C@@H](C(=O)O)[C@]1(C(=O)Nc3ccc(C#CCCO)cc31)[C@H]2c1ccc(O)cc1", "composite Z-score": "0.0575 (inactive)"},
      {"compound": "C=CC[C@@]1(C(=O)NCc2ccccc2)N=C(c2ccc(OCCCO)cc2)O[C@@H]1c1ccccc1N=[N+]=[N-]", "composite Z-score": "-0.108 (inactive)"},
      {"compound": "COc1ccc(CCN2C(=O)[C@@]3(c4ccc([N+](=O)[O-])cc4)CC(=O)N(C4CCCCC4)[C@@H]3c3ccc(CO)cc32)cc1", "composite Z-score": "0.469 (inactive)"},
      {"compound": "C=CCOC(=O)[C@@H]1[C@H]2C(=O)O[C@H](c3ccccc3)[C@H](c3ccccc3)N2[C@H](c2ccc(OCCOC(=O)[C@@H]3C[C@@H]4C(=O)N[C@@H](CCCC[N+](C)(C)C)C(=O)N4[C@@H]3c3cccc(OCCO)c3)cc2)[C@@]12C(=O)Nc1ccc(I)cc12", "composite Z-score": "0.516 (inactive)"},
      {"compound": "O=C1[C@H]2C=C(Br)[C@H](C[C@@H]2OCCCCO)[C@@]12CO2", "composite Z-score": "0.572 (inactive)"},
      {"compound": "O=C(NCc1ccccc1)[C@@]1(Cc2ccccc2)N=C(c2ccc(OCCCO)cc2)O[C@H]1c1ccccc1", "composite Z-score": "0.1 (inactive)"},
      {"compound": "CCc1oc(CC[C@@H](CO)NC(=O)NCCn2cc(C3(O)CCCCC3)nn2)c(C(=O)OC)c1C(=O)OC", "composite Z-score": "-0.0435 (inactive)"},
      {"compound": "C=C(/C(=C/C[C@@H](OC(C)=O)c1ccc(OCCO)cc1)c1cnc2ccccc2c1)C(C)C", "composite Z-score": "-0.199 (inactive)"},
      {"compound": "COC(=O)[C@@]1(Cc2ccc(F)cc2)[C@H]2c3cc(C(=O)N(C)C)n(Cc4ccc(S(C)(=O)=O)cc4)c3C[C@H]2CN1C(=O)c1ccccc1", "composite Z-score": "0.542 (inactive)"},
      {"compound": "O=C(NCc1ccc(F)cc1)[C@H]1C[C@H]2C(=O)N[C@@H](Cc3ccccc3)C(=O)N2[C@H]1c1ccc(O)cc1", "composite Z-score": "0.239 (inactive)"},
      {"compound": "C=CC[C@@]1(C(=O)N(C)C)N=C(c2ccc(OCCCO)cc2)O[C@@H]1c1ccccc1N=[N+]=[N-]", "composite Z-score": "0.149 (inactive)"},
      {"compound": "C=C(COC)/C(=C/C[C@@H](OC(C)=O)c1ccc(OCCO)cc1)c1cc(C(=O)OC)ccc1OC", "composite Z-score": "-0.064 (inactive)"},
      {"compound": "Cc1ccc(C(C)CC(O)C2C=CC3C(=O)N(C)C(=O)C3N2NC(=O)OC(C)(C)C)o1", "note": "(stereo not given)", "composite Z-score": "1.31 (inactive)"},
      {"compound": "CC(C)C[C@@H]1NC(=O)[C@H]2C[C@@H](C(=O)NCCCCCCN(C)C)[C@@H](c3ccc(O)cc3)N2C1=O", "composite Z-score": "0.531 (inactive)"},
      {"compound": "CN(C)CCCCCCNC(=O)[C@@H]1C[C@@H]2C(=O)N[C@@H](CCCCN)C(=O)N2[C@@H]1c1cccc(OCCO)c1", "composite Z-score": "7.35 (inactive)"},
      {"compound": "[N-]=[N+]=NCc1ccccc1[C@H]1OC(c2ccc(OCCCO)cc2)=N[C@@]1(Cc1ccccc1)C(=O)NCc1ccccc1", "composite Z-score": "-0.157 (inactive)"},
      {"compound": "CCOC(=O)C[C@H]1[C@H](OC(=O)c2cc3ccccc3oc2=O)[C@@H](NC(=O)C2CCCCC2)c2cc(OCCCO)ccc2N1C(=O)c1ccccc1", "composite Z-score": "-0.275 (inactive)"},
      {"compound": "[N-]=[N+]=NCc1ccccc1C[C@]1(C(=O)NCC(O)CO)N=C(c2ccc(OCCCO)cc2)O[C@H]1c1ccccc1", "note": "(stereo not given in full)", "composite Z-score": "-0.321 (inactive)"},
      {"compound": "CO[C@H]1O[C@H](CO)[C@@H](OC(=O)Nc2ccc(Br)cc2)[C@H](OC(=O)c2cc3ccccc3[nH]2)[C@H]1OC(=O)c1cc2ccccc2[nH]1", "composite Z-score": "0.907 (inactive)"},
      {"compound": "CC(CO)N1C(=O)[C@@H]2C3C(=O)OCCC/C=C\\[C@H]3OC23C=CCN(c2ccc4ccccc4c2)C(=O)[C@@H]13", "note": "(stereo not given in full)", "composite Z-score": "-0.0775 (inactive)"}
    ]}
  ]
}
